# Only some compounds are listed: those with a hit (about 3.8% of all), similar ones and a draw of the others.
# aDG glyco act: activators of alpha-DG glycosylation, primary screen, uHTS, Pro5-aDG cells, AlphaScreen; alpha-DG glycosylation AlphaScreen (IIH6); 0% Pro5, 100% B10-LARGE cell signal; activation, % at 10 µM; 360,000 compounds, 0.22% hits; AID 624168, 2012;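 active = activation of at least 8% versus controls, or a plate z-score of at least 8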;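 note: Pro5 are CHO cells carrying HIG-tagged alpha-DG that lacks glycosylation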
# SUMO Mot1 rescue: yeast Mot1-301 growth rescue at high temperature, primary screen, SUMOylation pathway inhibitor project, S. cerevisiae, ATP luminescence, 38.5C; S. cerevisiae Mot1-301 growth rescue; percent above DMSO median, 100 means doubled; growth rescue, % at 18.8 µM; 320,000 compounds, 1% hits; AID 2716, 2010;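 active = every valid replicate shows activation above 250% relative to neutral control wells; inactive = the rest, any valid replicate at or below 250%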
# MPTP inh: mitochondrial permeability transition pore inhibitors, primary screen, biochemical, isolated mouse mitochondria, absorbance; AID 602449, 2012; inhibition, % at 10 µM; 360,000 compounds, 1.4% hits; Ca2+ swelling absorbance, 30 min;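 active = inhibition of 50% or more, scaled per plate between neutral and stimulator controls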
# FAS-TE inh: FAS thioesterase domain inhibitors, primary screen, biochemical, fluorescence intensity, uHTS; Fatty acid synthase (Homo sapiens), P49327; recombinant FAS-TE, OMFH fluorogenic substrate, fluorescence endpoint; inhibition, % at 15 µM; 360,000 compounds, 0.67% hits;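 active = compounds whose normalised, plate-corrected inhibition of enzyme fluorescence in the single-dose primary screen is 50% or more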
# Yeast superoxide: reduction of superoxide in aged yeast, primary screen, HTS; S. cerevisiae aged cells, superoxide DHE fluorescence; stronger effect = lower value; 330,000 compounds, 0.18% hits; AID 2690, 2010; superoxide response (% of plate mean), % at 10 µM;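 active = superoxide response under a set limit, about three screen SD below normal, cut at about 65% in these data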;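 note: yeast aged for seven days with compound at 30 °C before DHE staining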
# H9c2 protect: cardioprotection against H2O2-induced cell death, primary screen, uHTS, H9c2 cells, ATPLite luminescence. H9c2 cardiomyocytes, H2O2 injury protection, 2 h. protection from H2O2 cell death, % at 20 µM. 360,000 compounds, 0.63% hits. AID 588492, 2011;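 active = compounds giving at least 50% protection of heart cells from peroxide-induced death in the single-dose screen, raw or plate-pattern-corrected value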
# A number is an active result; i = inactive; nt = not tested or not shown; + = active, no number.
SMILES,aDG glyco act,SUMO Mot1 rescue,MPTP inh,FAS-TE inh,Yeast superoxide,H9c2 protect
COc1cccc(OC)c1C(=O)N1CCN(Cc2c[nH]c3ccccc23)CC1,i,nt,i,i,nt,i
O=C(CN1C(=O)c2ccccc2S1(=O)=O)NCCSCc1ccccc1Cl,i,i,i,i,i,i
O=C(Cn1cccc1C(=O)c1ccccc1)NCCc1ccc(Cl)cc1,i,313.9,i,i,i,i
O=C(O)c1cccc(NC(=O)C23CC4CC(C2)CC(n2cnc(Cl)n2)(C4)C3)c1,i,i,i,i,i,i
COc1ccc(S(=O)(=O)N(C(=O)c2ccncc2)c2ccc(OC(=O)c3ccncc3)cc2)cc1,i,309,i,i,i,i
COc1ccc(OC)c(NC(=O)Cc2coc3ccc4ccccc4c23)c1,i,497,i,i,i,i
Cc1ncc([N+](=O)[O-])n1CC(=O)Nc1ccc(Cl)cc1,i,i,i,i,i,i
O=C(CSc1nc2ccccc2c(=O)n1CC1CCCO1)Nc1ccccc1Cl (configuration not stated),i,i,i,i,i,i
COc1ccc2[nH]c(=O)c(-c3nnn(-c4ccc(F)cc4)n3)cc2c1,i,i,i,i,i,56.0
Cc1nn(-c2ccccc2)c(C)c1/C=N/NC(=O)c1cc(C(C)(C)C)[nH]n1,i,i,i,i,i,54.2
CCc1nc2ccc(C(=O)Nc3cc(-c4ccccc4)ccc3OC)cn2c1N(C=O)CCC(C)C,i,nt,i,i,nt,i
COc1ccc(-c2nc(/C=C3\C(C)=Nc4ccccc43)c(O)o2)cc1,i,i,i,i,i,i
CCOC(=O)COc1cc(OCC(=O)OCC)c2c3c(c(=O)oc2c1)CCCC3,i,i,i,i,i,63.5
O=[N+]([O-])c1cccc(S(=O)(=O)Nc2ccc(S(=O)(=O)NCC3CCCO3)cc2)c1 (configuration not stated),i,i,i,i,i,i
COc1ccc(O)c(CNn2c(-c3ccc(Br)cc3)nc3ccccc3c2=O)c1,i,i,i,i,i,50.2
Cc1nc2ccccn2c1C(=O)CSc1ccccc1Cl,i,i,i,i,i,i
CC(=O)NCC(=O)N(C)C(C(=O)Nc1ccc2c(c1)OCCO2)c1ccc(C)cc1 (configuration not stated),i,i,i,i,i,i
COc1ccc(-c2ccc(NS(=O)(=O)c3cc([N+](=O)[O-])c(C)c([N+](=O)[O-])c3)cc2)nn1,i,i,i,59,i,i
C/C(=N/NC(=O)c1nnn(-c2nonc2N)c1COc1ccccc1)c1ccccc1,i,i,i,i,i,i
Cc1nn(CC(=O)N2CCc3ccccc3C2)c(C)c1[N+](=O)[O-],i,i,i,i,i,i
O=c1c2c3c(sc2nc(NCCO)n1Cc1ccco1)CCCCC3,i,i,i,i,i,i
O=S1(=O)Nc2c(ccc3cccnc23)-c2ccccc21,i,+,i,i,i,i
O=C(Nc1ccc(CN2CCOCC2)cc1)c1ccc(-c2cccc([N+](=O)[O-])c2)o1,i,i,i,i,i,62
O=C(CS(=O)(=O)c1ccccc1)N(CCCN1CCOCC1)c1nc2c(F)cccc2s1,i,349,i,i,i,i
Cc1ccc(CN2C(=O)c3ccccc3NC2c2ccccn2)cc1 (configuration not stated),i,i,i,i,i,i
NC(=O)c1ccsc1NC(=O)c1ccc([N+](=O)[O-])o1,i,i,i,i,i,78
CCc1nc(N2CCN(C(=O)c3ccco3)CC2)c2oc3ccccc3c2n1,i,i,i,i,i,51
CN1CCN(CCCNC(=O)Cn2nc(-c3ccccc3)ccc2=O)CC1,i,i,i,i,i,i
O=C(COc1ccccc1)Nc1ccncc1,i,i,i,i,i,i
CCN(CC)S(=O)(=O)c1ccc(Nc2nc3ccccc3n3nnnc23)cc1,i,i,i,i,i,82.6

# Screening data: PubChem, several laboratories
